Only some compounds are listed: those with a hit (about 6% of all), similar ones and a draw of the others.
D1 antagonist: Antagonist of Human D 1 Dopamine Receptor: qHTS | D(1A) dopamine receptor (Homo sapiens), P21728 | HEK293 TREx D1 cells, calcium flux, dopamine EC80; hits give low values | activity change, negative = inhibition, % at 10 µM | 360,000 tested, 3.2% active | AID 504652, 2011; in the data active = activity change below about -30%; also: % is scaled to controls: 0 for no effect and ±100 for the full control effect
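Calcium flux readout: force-coupled, inducible Hek293 Trex D1 line, cells induced overnight at 30 C with tetracycline, dye-loaded 30–90 min at RT. Antagonism scored against EC80 dopamine challenge given 180 s after compound.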
DRD3 antagonist: qHTS of D3 Dopamine Receptor Antagonist: qHTS; D(3) dopamine receptor (Homo sapiens), P35462; D3R cells, DiscoveRx beta-arrestin luminescence, antagonist mode; hits give low values; max response, negative = inhibition, %; 360,000 tested, 2.5% active; in the data active = max response below about -50%; inconclusive = no clear call, values can overlap the other calls; also: % is scaled to controls: 0 for no effect and ±100 for the full control effect
Target sequence (P35462 whole entry, looked up): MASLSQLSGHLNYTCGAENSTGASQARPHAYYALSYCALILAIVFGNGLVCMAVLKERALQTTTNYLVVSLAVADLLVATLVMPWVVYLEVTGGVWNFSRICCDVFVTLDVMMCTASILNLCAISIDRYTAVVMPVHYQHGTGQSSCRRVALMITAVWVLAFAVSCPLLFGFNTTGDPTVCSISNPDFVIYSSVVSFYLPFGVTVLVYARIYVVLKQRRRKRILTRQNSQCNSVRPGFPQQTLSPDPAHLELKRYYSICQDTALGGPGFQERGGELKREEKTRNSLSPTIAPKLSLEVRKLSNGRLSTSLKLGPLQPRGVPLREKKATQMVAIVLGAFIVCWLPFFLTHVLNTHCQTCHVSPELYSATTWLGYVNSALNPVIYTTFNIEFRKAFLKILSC
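Cells expressing the human receptor were seeded at 1500 cells/well, incubated overnight at 37 degrees C in 5% CO2, then exposed to library compounds with dopamine controls for 90 minutes at 37 degrees C before luminescent detection.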
D1 ag: Allosteric Agonists of the Human D1 Dopamine Receptor: qHTS. D(1A) dopamine receptor (Homo sapiens), P21728. HEK293 T-REx D1 cells, calcium flux, agonist mode. activation, % at 2 µM. 360,000 tested, 1% active. AID 504660, 2011; in the data active = activation above about 30%; also: 0% is about no effect
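Inducible HEK293 T-REx D1 cells, force-coupled to calcium signalling, were plated at 4000 cells/well with tetracycline and held overnight at 30 C. After no-wash calcium dye loading, compound-evoked calcium rise over 180 s flagged agonists.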
DRD3 agonist: qHTS of D3 Dopamine Receptor Agonist: qHTS; D(3) dopamine receptor (Homo sapiens), P35462; D3R DiscoveRx beta-arrestin cells, luminescence, 90 min; max activation, %; 410,000 tested, 0.58% active; AID 652048, 2013; in the data active = max activation above about 30%; also: 0% is about no effect
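Agonist mode: compounds and dopamine controls were applied to plated cells for 90 min at 37 degrees C after an overnight attachment at 1500 cells/well. Luminescent read-out followed 30 - 60 minutes at room temperature with DiscoveRx detection reagent.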
D1 PAM: Potentiators of Human D1 Dopamine Receptor: qHTS; D(1A) dopamine receptor (Homo sapiens), P21728; HEK293 TREx D1 cells, calcium flux, dopamine EC20 potentiation; 360,000 tested, 0.036% active; potentiation, % at 10 µM; in the data active = potentiation above about 30%; also: 0% is about no effect
BCR signal inh: qHTS Assay to Find Inhibitors of Chronic Active B-Cell Receptor Signaling | ABC-DLBCL IkBa-CBG/CBR reporter, luminescence ratio, 4 h | AID 493014, 2011 | Potency, µM (doses to about 46.1 µM), inactives show top-dose activity change, negative = inhibition, most hits filed as inhibitors | 340,000 tested, 0.05% active; active = well fitted inhibition curve with a large enough effect in the signal ratio, with a control signal flat, not every such curve was filed as active; inconclusive = small, poorly fitted or top-dose-only effect, or effect the other way, or a change in a side signal; the % refers to the signal ratio;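 also: potency is read from the fitted curve at half-maximal effect; plate controls were basal doxycycline-induced cells for no effect and cells given 10 µM MG132 for full effect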
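TMD8 human ABC-DLBCL cells with doxycycline-inducible IκBα–green luciferase fusion and unfused red luciferase, in 0.5% FBS medium; compounds up to 46 uM, 4 h at 37C. Green/red luminescence ratio, filter-overlap corrected, fitted to concentration-response curves.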
* marks the source's active call; other numbers are inactive results; ? = inconclusive; . = not tested or not shown.

SMILES	D1 antagonist	DRD3 antagonist	D1 ag	DRD3 agonist	D1 PAM	BCR signal inh
O=[N+]([O-])c1ccc(N/N=C/C=C/c2ccco2)cc1	.	-57.2*	.	-19.7	.	.
Cc1ccc2c(c1)N(CCC(=O)NCc1ccccn1)C(=O)CO2	8.9	-63.6*	1.6	-5.2	-21.4	5.9%
COC(=O)C[C@@H]1CC[C@H](NC(=O)c2ccc3c(c2)OCO3)[C@@H](CO)O1	.	15.1	.	2.2	.	.
O=C(/C=C/c1ccc(OCCCF)cc1)NCc1ccc(Cl)cc1	-3.1	-70.3*	3.9	3.6	1.7	5.8%
COc1ccc2[nH]c3c(c2c1)CCN1C(=O)C(CC(=O)NCCN2CCOCC2)C[C@H](C(=O)N2CCCCC2)[C@@]31CCc1ccccc1 (some centres not stated)	.	-9.2	.	30.3*	.	2.9%
CC1CCN(S(=O)(=O)c2ccc3c(c2)oc(=O)n3CC(=O)N2CCCCC2)CC1	-13.4	.	5.9	6.0	-3.2	.
COc1ccc(-c2noc(CCC(=O)NC3CCCC3)n2)cc1	-4.6	1.8	2.5	7.7	-1.3	?
Cc1ccccc1NC(=O)Nc1nc(C2CCC(=O)N2)cs1 (configuration not stated)	.	15.9	.	3.4	.	.
Cc1ccc(S(=O)(=O)N=N/C=C2\C=CC=CN2O)cc1	.	2.7	.	-2.8	.	.
CCOC(=O)C1CCN(S(=O)(=O)c2c(Cl)ccc3nonc23)CC1	-35.2*	.	4.0	.	-8.2	?
CC(NC(=O)COC(=O)c1ccco1)C12CC3CC(CC(C3)C1)C2 (configuration not stated)	-5.4	.	1.2	.	3.8	.
Cc1cc(C)nc(/N=C(\N)Nc2ccc(CC(=O)OC(C)C)cc2)n1	-49.5*	10.2	24.1	16.1	2.6	0.6%
COc1ccc(N2CC(C(=O)Nc3ccccc3-c3nc(-c4ccc(C)cc4)no3)CC2=O)cc1 (configuration not stated)	-3.4	.	2.4	-11.9	-0.2	.
Cc1ccc(NC(=O)Nc2nnc(N3CCCC3)s2)cc1C	-13.4	.	2.8	-3.5	-4.5	.
Cn1cc(Br)c(-c2cccc(NC(=O)CC(C)(C)CC(=O)O)c2)n1	11.5	-17.3	1.0	-3.0	6.0	0.4%
Cc1cccc(NC(=S)NC2CC3CCCC(C2)N3Cc2ccccc2)c1C (configuration not stated)	-15.8	-100.3*	0.9	-8.5	-7.2	-6.7%
CCOc1ccc(NC(=O)C2CCN(S(=O)(=O)c3ccc4c(c3)CC(C)N4C(C)=O)CC2)cc1 (configuration not stated)	10.4	16.2	2.2	8.4	-4.5	1.3%
CCc1cccc(NC(=O)Cn2c(C(=O)OC)cc3occc32)c1	29.1	.	-0.3	7.4	-3.4	.
COC(=O)c1c(C)cc(O)c(C=O)c1O	.	-52.8*	.	-15.3	.	.
Cc1cccc(N2CCN(CCCNC(=O)c3ccc(NC(=O)C4=CSCCO4)cc3)CC2C)c1 (configuration not stated)	-39.8*	?	17.7	-23.9	-15.7	-1.3%
NS(=O)(=O)c1ccc(CCNC(=O)C2COc3ccccc3C2)cc1 (configuration not stated)	15.0	.	0.8	-6.3	-2.0	.
Cc1ccc(SCCC(=O)OCn2nnc3ccccc3c2=O)cc1	1.2	6.5	6.1	4.4	4.2	5.4%
CC(/C=N/NC(=O)c1ccccc1F)=C\c1ccccc1	-35.2*	-3.3	-1.4	-12.4	-12.0	?
CCOc1ccc(NC(=O)c2cc(C)nc3c2c(C)nn3-c2cccc(F)c2)cc1	-7.6	.	5.0	6.3	-6.2	.
Cc1ccc(NC2=C(Cl)C(=O)OC2OC(=O)c2ccccc2)c(C)c1 (configuration not stated)	-50.6*	-10.3	9.2	-4.1	-2.1	?
O=C(Nc1ccc(Cl)c(Cl)c1)N1CCC(c2ccccc2)C1 (configuration not stated)	-42.7*	.	12.5	-7.3	-5.8	?
Cc1nn(-c2ccccc2)c(C)c1-c1ccccc1O	-6.0	7.9	0.6	0.1	-0.1	?
O=C(C[C@@H]1CC[C@@H](NC(=O)Nc2cccc(F)c2)[C@@H](CO)O1)NCC1CCCCC1	.	-11.9	.	-2.2	.	.

From PubChem
